# Hit rate of the full screen: of about 310,000 compounds, about 14,000 (4.5%) showed an effect of 50% or more. Effects have a minus sign here. Many of the other results were omitted from the sample, so strong results are more common in it than they were.
# Biological target: human ether-à-go-go-related gene (hERG) potassium channel (human, UniProt Q12809)
# Assay: primary screen, population patch clamp on CHO cells stably expressing hERG; higher = less effect of the substance
# 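Also: peak tail current of the secondary pulse compared with the same well before compound.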
# Sequence of human ether-à-go-go-related gene (hERG) potassium channel (Q12809 whole entry, looked up): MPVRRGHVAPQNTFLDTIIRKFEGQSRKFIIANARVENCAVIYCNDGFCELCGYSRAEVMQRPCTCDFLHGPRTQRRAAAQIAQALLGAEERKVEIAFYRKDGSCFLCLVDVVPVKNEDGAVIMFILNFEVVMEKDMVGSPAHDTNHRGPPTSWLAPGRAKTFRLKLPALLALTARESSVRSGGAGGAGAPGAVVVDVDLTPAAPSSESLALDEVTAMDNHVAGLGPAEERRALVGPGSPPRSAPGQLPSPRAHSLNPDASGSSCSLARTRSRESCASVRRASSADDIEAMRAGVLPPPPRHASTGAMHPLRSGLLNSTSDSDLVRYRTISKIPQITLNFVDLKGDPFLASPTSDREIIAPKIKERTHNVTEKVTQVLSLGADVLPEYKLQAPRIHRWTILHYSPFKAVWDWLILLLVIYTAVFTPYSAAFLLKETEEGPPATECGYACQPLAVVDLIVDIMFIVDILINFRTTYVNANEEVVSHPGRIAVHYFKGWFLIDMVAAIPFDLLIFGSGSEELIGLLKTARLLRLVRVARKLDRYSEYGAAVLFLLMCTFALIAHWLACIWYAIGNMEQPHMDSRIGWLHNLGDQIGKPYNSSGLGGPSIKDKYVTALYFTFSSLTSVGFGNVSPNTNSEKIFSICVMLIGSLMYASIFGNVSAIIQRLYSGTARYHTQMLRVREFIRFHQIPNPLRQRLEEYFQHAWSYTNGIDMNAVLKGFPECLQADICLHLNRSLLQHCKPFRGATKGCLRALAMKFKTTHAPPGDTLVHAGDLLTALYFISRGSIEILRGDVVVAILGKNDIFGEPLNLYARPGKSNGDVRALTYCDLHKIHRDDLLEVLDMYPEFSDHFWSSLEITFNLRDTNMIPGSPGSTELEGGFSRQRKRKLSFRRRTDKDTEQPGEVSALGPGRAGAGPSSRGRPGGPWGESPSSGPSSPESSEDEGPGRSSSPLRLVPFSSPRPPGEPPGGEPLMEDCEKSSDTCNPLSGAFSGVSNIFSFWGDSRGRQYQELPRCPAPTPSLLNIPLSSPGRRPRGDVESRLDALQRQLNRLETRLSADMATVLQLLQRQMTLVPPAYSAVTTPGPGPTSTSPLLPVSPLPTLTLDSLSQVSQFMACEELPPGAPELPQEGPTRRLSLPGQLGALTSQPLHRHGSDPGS
row,SMILES,"hERG current change (%, negative = inhibition) at 10uM [%]"
1,O=C(Nc1cccc2ncccc12)c1cccnc1,14.5
2,CS(=O)(=O)n1nc(-c2ccco2)nc1N,20.3
3,COc1ccc(C(=O)NC2CC2)cc1OC1CCN(Cc2ccccc2F)CC1,-78
4,Cc1ccc(S(=O)(=O)N2CCC(C(=O)N[C@H](C(=O)NCc3ccco3)C(C)C)CC2)cc1,-15.9
5,COc1ccc2nc(C)cc(N/N=C/c3ccc(F)cc3)c2c1,0.337
6,COCCc1nn2c(=O)cc(COC(=O)c3cc(OC)c(OC)c(OC)c3)nc2s1,-22.6
7,COc1ccc(NC(=O)CSc2nnc(-c3ccccc3)n2Cc2ccco2)cc1OC,-34.6
8,COc1ccc(/C=N/Nc2ccccn2)c(OC)c1OC,3.27
9,CCS(=O)(=O)N1CCN(c2ccc([N+](=O)[O-])c(NCc3cccnc3)c2)CC1,-49.1
10,NC1=NC(=Nc2ccccc2)c2ccccc21,8.33
11,Cn1c(CN2CCCCC2)nc2cc(NC(=O)c3ccc(Cl)cc3)ccc21,-59.8
12,O=C1C=C(Nc2ccc(Cl)cc2)CC(c2ccc(Cl)cc2)C1 (stereo not drawn),-2.27
13,O=C(CN1CCN(c2ccccn2)CC1)Nc1ccccc1F,1.45
14,CC(=O)N(C)c1ccc(NS(=O)(=O)Cc2ccccc2)cc1,-8.12
15,O=S1(=O)C=CC(Nc2ccccc2)C1 (stereo not drawn),-76
16,CCCC(=O)Nc1ccc(Cl)c(NC(=O)c2ccc([N+](=O)[O-])cc2Cl)c1,-51.2
17,CC(C)Oc1cccc(C(=O)C2CCCN(Cc3ccc4nonc4c3)C2)c1 (stereo not drawn),-1.53
18,CCN(CC)CCOC(=O)c1ccc(NC(=O)c2ccc(Cl)c(S(=O)(=O)N3CCCCCC3)c2)cc1.Cl,13.7
19,CCN(C(=O)CSc1nc2ccccc2c(=O)n1Cc1ccc(C)cc1)C1CCS(=O)(=O)C1 (stereo not drawn),-71
20,Cc1c(-c2ccccc2)oc2c(C(=O)N3CCN(c4ccccc4F)CC3)cccc2c1=O,-8.63
21,CCn1cc(C(=O)N2CCN(c3cccc(C)c3C)CC2)c(=O)c2ccc(C)nc21,-12.9
22,CCn1c(CCNC(=O)c2ccc(C)cc2)nnc1SCc1ccc(Cl)c(Cl)c1,-45.7
23,COc1cc(NC(=O)NCC2CCN(Cc3ccc(C)cc3)CC2)cc(OC)c1OC,-0.392
24,Cc1scc(C(=O)N/N=C/c2ccco2)c1C,2.52
25,CC(=O)N1c2ccc(S(=O)(=O)NCCC(=O)Nc3ccc(OC(F)(F)F)cc3)cc2CC1C (stereo not drawn),-13.6
26,Cc1nn(C(C)C(=O)NCCCN2CCCCC2C)c(=O)c2c1sc1ccccc12 (stereo not drawn),-5.22
27,CCN(CC)Cc1c(C(=O)N/N=C/c2ccco2)nnn1-c1nonc1N,-14.3

row,SMILES,"hERG current change (%, negative = inhibition) at 10uM [%]"
1,O=C(Cc1cccs1)NCCN1CCOCC1,3.99
2,CC(C)OC(=O)CSc1nnc(SCc2cccc3ccccc23)s1,7.07
3,Cc1ccc(CNC(=O)Cn2cccc2C(=O)c2ccccc2)cc1,1.89
4,O=C(c1ccccn1)N(Cc1ccco1)C1(C(=O)NC2CCCC2)CCCCC1,-5.62
5,O=C(C(c1ccccc1)c1ccccc1)N1CCN(CCN2C(=O)c3cccc4cccc(c34)C2=O)CC1,-4.74
6,Cc1ccc(C)c(CN2CCSCC2)c1,17.3
7,CCn1c(CCNC(=O)c2ccc(OC)cc2)nnc1SCc1ccc(Cl)c(Cl)c1,-61.8
8,Cc1csc(SCC(=O)Nc2cc(S(=O)(=O)N3CCOCC3)ccc2N2CCOCC2)n1,-45.8
9,Fc1ccc(-c2nnc(SCc3cccnc3)o2)cc1,-3.91
10,CC(C)CNC(=O)CCc1nc(-c2ccccc2)no1,10.4
11,CCCOc1ccccc1/C=C1\SC(N2CCCCC2)=NC1=O,-12.3
12,COc1ccc(NC(=O)C2CCCN2S(=O)(=O)c2cccs2)c([N+](=O)[O-])c1 (stereo not drawn),-68.3
13,COc1ccc(C(=O)N(C)C2CCCN(Cc3ccccc3F)C2)cc1OC (stereo not drawn),11.1
14,COc1ccccc1N1CCN(C/C=C/c2ccc(N(C)C)cc2)CC1,-53.9
15,COc1ccc(C(=O)N/N=C/c2ccc(OC(=O)c3cccc4ccccc34)c([N+](=O)[O-])c2)cc1,3.57
16,Cc1[nH]c(C)c2c(=O)n(-c3ccccc3)ncc12,10.2
17,COc1c(C)cc(C(=O)C2CCCN(Cc3cccc(O)c3)C2)cc1C (stereo not drawn),-23.9
18,COc1ccc(C(CNC(=O)COc2c(C)cc(C)cc2C)N2CCOCC2)cc1 (stereo not drawn),-12.1
19,Cc1cc(=O)oc2cc(OCC(O)CN3CCN(c4ccccc4)CC3)ccc12.Cl (stereo not drawn),-47.4
20,COc1ccc(C)cc1NC(=O)CN1C(=O)COc2ccc(S(=O)(=O)N3CCC(C)CC3)cc21,26.3
21,COc1ccccc1C(CNC(=O)c1ccc(NS(=O)(=O)c2ccc(F)c(C)c2)cc1)N(C)C (stereo not drawn),-24.4
22,COc1cccc(-n2cnc3c(sc4nc(N5CCOCC5)c5c(c43)CCCC5)c2=O)c1,5.92
23,CC1Nc2ncnc(N3CCN(c4ccccn4)CC3)c2N(Cc2ccccc2)C1=O.O=C(O)C(F)(F)F (stereo not drawn),-19.8
24,Cc1ccc(Cl)cc1NS(=O)(=O)c1ccc2oc(=O)ccc2c1,-25.7
25,Cc1csc(-c2coc3cc(O)cc(C)c3c2=O)n1,2.27
26,CCC(C)(C)n1nnnc1C(c1cccs1)N1CCCCC1 (stereo not drawn),-19.4
27,CC1CCCCN1CCNC(=O)CN1C(=O)CSc2ccc(S(=O)(=O)N3CCCCC3)cc21 (stereo not drawn),-17.6

# From PMC4336329 (PLoS ONE, 2015)
